Inconclusive results are not listed. Unmarked numbers belong to inactive results. Activity calls are given as the source filed them. Calls follow the shape of the dose curve; as a rule, active = well fitted inhibition curve with a large enough effect; inconclusive = small, poorly fitted or top-dose-only effect; inactive = flat fitted curve, though single readings scatter. Where a SMILES comes first, the peptide text is derived from it. [ ]: non-standard residue; d: D form. pGlu = O=C1CC[C@@H](C(=O)O)N1
Biological target: Calcium and integrin-binding protein 1 (Homo sapiens) (UniProt Q99828)
Sequence (Q99828 whole entry, looked up): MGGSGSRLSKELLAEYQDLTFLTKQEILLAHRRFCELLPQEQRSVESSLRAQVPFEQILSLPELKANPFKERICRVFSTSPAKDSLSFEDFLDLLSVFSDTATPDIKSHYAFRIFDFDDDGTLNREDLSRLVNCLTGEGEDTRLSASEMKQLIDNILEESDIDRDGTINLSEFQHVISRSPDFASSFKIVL
Assay: Primary qHTS for Identification of Calcium Integrin Binding Protein 1 (CIB1) Competitor (AID 1508620);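 as to activity change, negative = inhibition: GST tagged CIB1 binding a fluorescein labelled alphaIIb integrin peptide tracer; top concentration of the series differs between compounds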
Conditions: CIB1-GST / FITC-alphaIIb peptide fluorescence polarization; series mostly up to 114 µM; activity change, negative = inhibition: at the top concentration
From the text: Assay Provider: Ulhas P. Naik, PhD Sidney Kimmel Medical College Thomas Jefferson University, Philadelphia, PA Primary function of platelets is to maintain hemostasis. At the site of vascular injury, platelets adhere to adhesive proteins such as collagen and von Willebrand factor. Adherent platelets are activated and generate soluble platelet agonists such as thrombin, ADP and thromboxane A2. Following exposure of circulating platelets to these agonists, results in platelet shape change, granule secretion and activation of platelet integrin alphaIIb-beta3. Ligand binding to activated integrin alphaIIb-beta3 triggers outside-in signaling, leading to platelet aggregation, stabilization of platelet plug, and clot retraction. Upon atherosclerotic plaque rupture also causes platelet plug formation, which underlies a number of cardiovascular diseases such as myocardial infraction and stroke. A number of anti-platelet drugs such as aspirin, clopidogrel, prasugrel, vorapaxar, and eptifibatide are currently available to prevent the thrombotic complications. However, these anti-platelet agents have several limitations including inherent variability in individual responses, developing resistance, and serious bleeding side effects. For these reasons they are not suitable for long-term protection. Based on the experiences with current anti-platelet drugs, it appears that the most useful therapeutic approach is to intersect the secondary responses such as integrin outside-in signaling or recruitment of platelets by TxA2 and secreted ADP. Compounds, which can largely preserve the primary hemostatic function of platelets but inhibit secondary response will be most desired therapeutic agents for treatment of cardiovascular disease. CIB1 is a calcium integrin binding protein, which specifically interact with the alphaIIb subunit of integrin alphaIIb-beta3. Binding of CIB1 to alphaIIb regulates the outside-in signaling in platelets, which is needed for thrombus stabilization and thrombus growth. […] Therefore, we propose that discovery of a small molecule that can prevent the association of CIB1 and alphaIIb-beta3 will be a potential anti-platelet agent that can block the thrombus formation without undue effect on hemostasis. Reference: [1] Naik MU, Nigam A, Manrai P, et al. CIB1 deficiency results in impaired thrombosis: the potential role of CIB1 in outside-in signaling through integrin alpha IIb beta 3. J Thromb Haemost.
PROTOCOL TABLES SEQUENCE No. (1, 2, 3, etc.); […] (e.g., Cells, Incubation, Reagent, etc.); VALUE and DESCRIPTION. 1; Reagent; 3 uL; Protein or buffer (4/3x) 2; Compound; 46 nL; Control inhibitor / compound library 3; Time; 15 min; Room temperature incubation 4; Reagent; 1 uL; Fluorescent labeled peptide (4x) 5; Time; 1000 rpm; Centrifuge 6; Time; 15 min; Room temperature incubation 7; Detection; Ex 480/ Em 540; ViewLux Fluorescence Read NOTES (numbers refer to sequence above) 1; Protein Mixture: C1B1-GST (final concentrations of 1 uM). […] 3; Room temperature incubation. 4; Fluorescent Labeled Peptide: FITC-aIIb (final concentration of 100 nM). Sequence of alphaIIb peptide: Acetyl-[…]-FITC (purity is 95.83%). 5; Centrifuge 1000 rpm (164 g) for 15 seconds. 6; Room temperature incubation. 7; ViewLux Fluorescent Polization Read: excitation = 480(20) / emission = 540(25) S and P; FITC Dichroic mirror.
% is scaled to controls: 0 for no effect and ±100 for the full control effect; potency is read from the fitted curve at half-maximal effect.

Row | Structure (SMILES) | activity change, negative = inhibition | Potency
1 | C[C@@H]1CCC[C@H](C)N1CCCC(O)(c1ccccc1)c1ccccn1 (stereo not given in full) | 5.72% | 
2 | CCN1C(=O)c2ccccc2C1Nc1ccc(OCCN2CCCCC2)cc1 (stereo not given) | 4.77% | 
3 | O=c1[nH]sc2cc(Cl)ccc12 |  | 3.55 µM (active)
4 | CN=C(N)NC(=O)Nc1c(C)cccc1C | 1.19% | 
5 | CCCCCCCCCCCCCC[N+](C)(C)C | -8.22% | 
6 | CC(=O)OC/C=C(C)/C=C/C=C(C)/C=C/C1=C(C)CCCC1(C)C | -2.18% | 
7 | CCS(=O)(=O)c1ccc(OC)c(C(=O)OC)c1 | -1.19% | 
8 | CC(=O)N(CC(O)CO)c1c(I)c(C(=O)NCCO)c(I)c(C(=O)NCC(O)CO)c1I (stereo not given) | -0.741% | 
9 | CC(=O)c1ccc(O)c(C(N)=O)c1 | -2.38% | 
10 | Cc1ncc([N+](=O)[O-])n1C | -3.92% | 
11 | O=C1CCCc2c(O)cccc21 | 2.55% | 
12 | O=C(Nc1ccc(Cl)cc1)Nc1ccc(Cl)c(Cl)c1 | -1.07% | 
13 | CCC(=O)O[C@H]1[C@H](O[C@@H]2[C@@H](C)[C@H](O[C@H]3C[C@@](C)(OC)[C@@H](O)[C@H](C)O3)[C@@H](C)C(=O)O[C@H](CC)[C@@](C)(O)[C@H](O)[C@@H](C)C(=O)[C@H](C)C[C@@]2(C)O)O[C@H](C)C[C@@H]1N(C)C | 2.86% | 
14 | Cc1cccc(N(C)C(=S)Oc2ccc3c(c2)C2CCC3C2)c1 (stereo not given) | 3.61% | 
15 | COc1cc(C=O)ccc1O | -5.23% | 
16 | Cc1nc([N+](=O)[O-])cn1-c1ccc([N+](=O)[O-])cc1 | -6.96% | 
17 | CNC(=O)c1c(I)c(NC(C)=O)c(I)c(C(=O)O)c1I | -3.54% | 
18 | CCNC(=O)[C@@H]1CCCN1C(=O)[C@H](CCCN=C(N)N)NC(=O)[C@H](CC(C)C)NC(=O)CNC(=O)[C@H](Cc1ccc(O)cc1)NC(=O)[C@H](CO)NC(=O)[C@H](Cc1c[nH]c2ccccc12)NC(=O)[C@H](Cc1cnc[nH]1)NC(=O)[C@@H]1CCC(=O)N1 ([pGlu]HWSYGLRP-NHEt) | 1.27% | 
19 | COc1cc(C(=O)NC2CCCNC2)cc(OC)c1OC (stereo not given) | -1.21% | 
20 | O=C(O)[C@@H](O)[C@H](O)[C@H](O)[C@@H](O)C(=O)O | 1.24% | 

Row | Structure (SMILES) | activity change, negative = inhibition | Potency
21 | CC(=O)Nc1ccn(C2COC(COC(=O)c3ccccc3)O2)c(=O)n1 (stereo not given) | 0.829% | 
22 | CC[N+]1(CC)CCC(=C(c2ccccc2)c2ccccc2)C1C (stereo not given) | 0.537% | 
23 | Cc1ccccc1C(=O)N1CC/C(=N\OS(=O)(=O)O)c2ccc(Cl)cc21 | -5.01% | 
24 | Cc1ccc2c(Cl)cc(Cl)c(O)c2n1 | -2.78% | 
25 | CCCCN(CCN(CCCC)C(=O)N1CCOCC1)C(=O)N1CCOCC1 | 52.3% | 
26 | COc1cc2c(cc1OC)C(=O)CC2 | 2.08% | 
27 | c1ccc(C(O[C@H]2CCCN(CCc3ccc4c(c3)OCO4)C2)c2ccccc2)cc1 | -3.8% | 
28 | Cc1c(F)cc2c(=O)c(C(=O)O)cn3c2c1CCC3C (stereo not given) | -3.16% | 
29 | Cc1c(N)cccc1C(F)(F)F | -2.17% | 
30 | Cc1cccc(N(C)C(=S)Oc2ccc3c(c2)CCC3)c1 | 2.83% | 
31 | Cc1ccc(C(C)OC(=O)C2(C)CCC(C(=O)O)C2(C)C)cc1 (stereo not given) | 1.67% | 
32 | CC(C)(C)c1ccc(C(=O)CCCCl)cc1 | 0.244% | 
33 | c1ccc2occc2c1 | -10.4% [at 228 µM] | 
34 | CC(=O)N[C@@H](CCC(N)=O)C(=O)O | 0.345% | 
35 | Cc1onc(-c2c(Cl)cccc2Cl)c1C(=O)Cl | 2.91% | 
36 | CCC1(c2cnc[nH]2)Cc2ccccc2C1 | -2.62% | 
37 | CCOC(=O)OCC/C(SC(=O)OCC)=C(\C)N(C=O)Cc1cnc(C)nc1N | 8.14% | 
38 | Cc1ccc(CCn2c3c(c4cc(Cl)ccc42)CN(C)CC3)cn1 | -0.644% | 
39 | COc1cc(NS(=O)(=O)c2ccc(N)cc2)nc(C)n1 | -0.994% | 
40 | CC(C)Cc1ccc(C(C)C(=O)OCc2ccccn2)cc1 (stereo not given) | 0.0073% | 
